Sampled rows, rich in hits. Any-hit rate of the full collection: about 2.5%.
Cruzain inh Det – blocks cruzain activity in presence of Triton detergent; P25779; purified cruzain, Z-FR-AMC fluorescence, 0.01% Triton; Potency, µM, without a hit: max response, negative = inhibition, most hits filed as inhibitors; hit rate 0.43% among 200,000;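 also: plate controls were neutral wells for no effect and buffer without enzyme for full effect; nearly all actives have a fitted effect of over 40% in size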
Target sequence (P25779 123-467 limits assumed): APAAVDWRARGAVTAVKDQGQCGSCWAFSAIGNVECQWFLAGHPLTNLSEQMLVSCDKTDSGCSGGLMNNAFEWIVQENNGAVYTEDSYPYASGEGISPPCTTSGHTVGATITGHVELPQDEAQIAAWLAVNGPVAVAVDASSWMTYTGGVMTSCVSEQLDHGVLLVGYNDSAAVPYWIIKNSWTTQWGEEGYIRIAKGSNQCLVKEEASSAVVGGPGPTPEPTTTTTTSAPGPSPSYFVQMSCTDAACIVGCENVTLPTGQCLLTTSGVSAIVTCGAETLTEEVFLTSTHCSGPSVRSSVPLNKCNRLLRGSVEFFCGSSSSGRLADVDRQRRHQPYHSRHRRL
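Read-out: AMC fluorescence (360 nm excitation, 450 nm emission), four reads over 2 min, first-to-third difference used. Conditions: cruzain 1.5 nM, Z-FR-AMC 2 uM, pH 5.5 acetate, 5 mM DTT, 0.01% Triton X-100.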
Cruzain inh noDet – inhibitors of Trypanosoma cruzi cruzain without detergent; P25779; purified cruzain, Z-FR-AMC fluorescence, no detergent; Potency, µM, inactives show max response, negative = inhibition, actives largely listed as inhibitors; hit rate 2.3% among 200,000;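 also: plate controls were enzyme without inhibitor for no effect and buffer without enzyme for full effect; nearly all actives have a fitted effect of over 40% in size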
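Purified cruzain at 1.5 nM, pre-incubated 15 min with compound at room temperature in 100 mM sodium acetate pH 5.5, 5 mM DTT, 0.00005% Triton X-100. Reaction started with 2 uM Z-FR-AMC; AMC fluorescence increase over 60 s gives rate.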
An asterisk follows results filed as active; ? = inconclusive; . = no result given; ! = a repeat was not active. Calls follow the shape of the dose curve; as a rule, active = well fitted curve in the direction sought with a large enough effect; inconclusive = small, poorly fitted or top-dose-only effect, or another doubt; inactive = no such curve, though single readings can be large; an effect the other way counts as inactive or inconclusive. Potency is read from the fitted curve at half-maximal effect.

SMILES | Cruzain inh Det | Cruzain inh noDet
O=C(/C=C1\SC(=O)N(CC(=O)Nc2ccc(F)cc2)C1=O)Nc1ccc(Cl)cc1 | -0.9% | 25.1µM*
CCC(C)[C@H](N)c1nnc(SCc2ccc(Cl)c(Cl)c2)o1 (stereo partly specified) | 2.9% | 5.3%
Cc1nn(-c2ccccc2)c(Cl)c1/C=C1/C(=N)N2N=C(C(C)C)SC2=NC1=O | -6.4% | ?
O=C(NC(=S)Nc1cccc(Cl)c1N1CCCCC1)c1ccc2c(c1)OCCO2 | -1.1% | 12.6µM*
CCC(C(=O)NC1CCCC1)N(C(=O)Cn1nnc(-c2ccc(C)o2)n1)c1cnc2ccccc2c1 (stereo unspecified) | 1.2% | ?
Cc1ccc(C)c(S(=O)(=O)c2cn(Cc3ccccc3)c3cc(F)c(F)cc3c2=O)c1 | -4.8% | 25.1µM*
Cc1cccc(C(=O)N2CCc3cc(CNC(=O)c4ccc(Br)o4)ccc32)c1 | -0.1% | -2.9%
O=C(CN1C(=O)S/C(=C\c2ccc(Cl)cc2)C1=O)NNC(=O)c1ccccc1O | -5.5% | 20µM*
CCOC(=O)N/N=C/c1ccc(N2CCOCC2)s1 | -6.6% | -17.7%
FC(F)(F)c1cnc(Sc2nnc(-c3cccs3)n2CC2CCCO2)c(Cl)c1 (stereo unspecified) | 1.4% | -9.6%
Cc1ccc(-c2cc(C(=O)Nc3cc(C)ccc3C)[nH]n2)c(O)c1 | -1.5% | 12.6µM*
COc1ccc(C(=O)Oc2cc(/C=N/NC(N)=S)ccc2OC)cc1 | -8.0% | ?
COc1cc2oc(=O)cc(-c3ccc(-c4ccc(C)cc4)cc3)c2c(OC)c1OC | 3.1% | 3.4%
O=C(COc1ccccc1)NC(=S)Nc1ccc2c3c(cccc13)CC2 | -7.5% | ?
CC(NC(=O)Cc1ccccc1)c1nc2ccccc2[nH]1 (stereo unspecified) | 1.0% | -22.5%
Cc1c(C)c2cc(Cl)c(O)c(CN3CCCCC3)c2oc1=O | ? | -99.8%
CCOCCCNc1nc2c(S(=O)(=O)c3ccc(CC)cc3)nnn2c2ccc(Cl)cc12 | -1.9% | -6.8%
CCCOc1ccc(-c2c(C(=O)N/N=C/c3ccc(OCC)cc3)nnn2-c2nonc2N)cc1 | -15.1% | 10µM*
CCOC(=O)c1cnc2cc(-c3ccc(Cl)cc3)nn2c1N | 8.5% | 10µM*
O=C(Cc1ccsc1)NCC(c1ccco1)N1CCCCC1 (stereo unspecified) | 1.2% | 8.8%
O=[N+]([O-])c1ccc(Nc2ccccc2)cc1 | -10.5% | -11.1%
Cc1ccccc1C(=O)NC(CC(C)C)C(=O)OCc1cc(=O)n2cc(Br)ccc2n1 (stereo unspecified) | 14.1µM* | 15.8µM*
Cc1ccccc1-c1nc(CN2CCC(C(=O)NC(C)C)CC2)c(C)o1 | 2.9% | -8.2%
Clc1ccc(-c2nnc(SCc3nc4ccccc4[nH]3)o2)c(Cl)c1 | 6.31µM* | 3.3%
COc1ccc(NC(=O)CSc2ncc3c(n2)-c2ccccc2N(Cc2ccc(C)cc2)S3(=O)=O)cc1Cl | 4.3% | -21.9%
SMILES | Cruzain inh Det | Cruzain inh noDet
CCCCCC(=O)NCC(C)NC(=O)CCCCC (stereo unspecified) | -0.9% | 13.0%
O=C(CNC(=O)c1cccs1)OCC(=O)c1ccc2ccccc2c1 | ? | -18.1%
CCOC(=O)c1sc2ccccc2c1S(=O)(=O)Nc1ccc(CC)cc1 | -9.0% | -19.7%
CNc1oc(/C=C/c2ccccc2)nc1C#N | 25.1µM* | ?
CCc1ccccc1NC(=O)CN1C(=O)C2CCCN2c2ncc(Cl)cc21 (stereo unspecified) | 2.3% | -3.4%
CCCCn1c(=O)c(C(=O)c2ccccc2)nc2ccccc21 | -4.4% | 6.7%
C(=N\Nc1nc2ccccc2[nH]1)/c1cccs1 | -27.0% | ?
CCSc1nnc(NC(=O)CN(C)S(=O)(=O)c2ccc(F)cc2)s1 | -2.3% | -10.1%
O=c1[nH]c2cc(Cl)ccc2c(O)c1-c1cccc(Oc2ccccc2)c1 | 5.5% | 3.16µM*
CCCCC/C=C\C/C=C\C/C=C\CCCCCCC(=O)NCCc1ccc(O)c(O)c1 | 3.2% | -1.6%
COc1ccc(NC(=O)C(=O)NCCc2csc3nc(-c4ccccc4C)nn23)cc1 | -0.7% | -4.7%
CCCCN(C)C(=O)C1CCC(CNS(=O)(=O)c2ccc(Cl)cc2)CC1 (stereo unspecified) | -2.3% | ?
COc1ccc(S(=O)(=O)n2nc(C)c(S(=O)(=O)N3CCCCC3)c2C)cc1 | -0.4% | 4.5%
O=C(Nc1ccccc1N1CCCCC1)c1ccc(-c2cccc(Cl)c2)o1 | -2.2% | -2.8%
Cc1ccc(S(=O)(=O)N/N=C\c2cccnc2)cc1 | 3.2% | -1.1%
Cc1ccc(C(=O)NCC(=O)OCC(=O)Nc2ccc(Cl)cc2C(F)(F)F)cc1C | 14.1µM* | ?
CC1(C)Cc2c(C#N)c(SCC(=O)c3ccccc3)nc(N3CCOCC3)c2CO1 | -7.9% | ?
N[C@H](C(=O)O)[C@@H]1[C@@H](C(=O)O)C1(F)F | 3.0% | 4.6%
COc1cccc(NC(=O)CSc2nc3c(c(-c4ccco4)c2C#N)CCCC3)c1 | 5.9% | 6.31µM*
CCOc1ccc(C2=NC(c3cccs3)=Nc3ccc(CC)cc3N2)cc1OCC | -5.8% | -1.0%
COc1cccc(CNC(=O)c2cc(S(=O)(=O)N3CCCCC3)c[nH]2)c1 | -2.8% | 4.4%
C=CCCCCCCCCCCCC(O)CC(O)CO (stereo unspecified) (tested in a mixture with another compound) | -7.7% | ?
O=C(CCCSc1nc2ccccc2[nH]1)Nc1nnc(-c2ccccc2)o1 | 1.6% | -0.9%
O=S(=O)(Nc1cc(Sc2cccc3cccnc23)c(O)c2ccccc12)c1ccccc1 | 0.3% | 3.16µM*
CCc1ccc(NC(=O)CSc2nc(C)c(C(=O)Nc3ccc(Cl)cc3)c(-c3ccc(OC)cc3)c2C#N)cc1 | -1.7% | 7.94µM*
SMILES | Cruzain inh Det | Cruzain inh noDet
Nc1ccc(-c2nc3ccc(-c4nc5ccc(N)cc5[nH]4)cc3[nH]2)cc1 | 14.1µM* | 25.1µM*
CN(C)c1ccc(C(CNC(=O)c2ccccc2Cl)N2CCc3ccccc32)cc1 (stereo unspecified) | -16.9% | 31.6µM*
Oc1c(Cl)cc(Cl)cc1Cl | -0.8% | .
COC(=O)c1ccc(C(NC(=O)OCc2ccccc2)/C(F)=C/[C@@H](C)C(=O)NCc2ccc(-c3ccccc3)cc2)cc1 (stereo partly specified) | 2.1% | 10µM*
Cc1ccccc1NC(=O)CSc1nc2cc3c(cc2cc1C)CCC3 | -5.3% | 7.0%
Cc1ccc(C)c(OCCn2cc(/C=C(\C#N)C(=O)NCc3ccco3)c3ccccc32)c1 | -4.1% | ?
Cc1nc(-c2ccc(S(=O)(=O)N3CCN(c4ccccc4F)CC3)cc2)co1 | -6.2% | -12.6%
COc1ccc(/C(N)=N/OC(=O)c2cc(-c3ccccc3)nc3ccccc23)cc1 | -1.8% | 20µM*
CCCCSCCCNC(=O)C1CCC(CNS(=O)(=O)c2c(C)cc(C)cc2C)CC1 (stereo unspecified) | -2.1% | 5.7%
CCc1cc2cc3c(cc2nc1SCC(=O)Nc1nnc(C)s1)OCCO3 | 3.0% | ?
CCOc1ccc(NC(=O)c2c(Nc3ccccc3C)sc(C(=O)c3ccc(Cl)cc3)c2N)cc1 | -6.7% | -26.8%
Cc1ccc(S(=O)(=O)N(CC(=O)Nc2ccc(F)cc2F)Cc2ccc(F)cc2)cc1 | -7.7% | 12.7%

Assay outcomes: PubChem, National Center for Advancing Translational Sciences (NCATS)
